Measured values taken from PubChem BioAssay (NCATS).
Records with an inconclusive call do not appear. Where a call stands in place of a potency, no number is given. Unmarked numbers belong to inactive results. Calls of active or inactive are those of the source. Calls follow the shape of the dose curve; as a rule, active = well fitted inhibition curve with a large enough effect; inconclusive = small, poorly fitted or top-dose-only effect; inactive = no such curve, though single readings can be large or run the other way.

Columns and labels:
[1] = system: Zika virus NS2B-NS3 protease (unlinked complex); assay: Primary screen GU Rhodamine qHTS for Zika virus inhibitors: Unlinked NS2B-NS3 protease assay (AID 1347159); also: nearly all actives have a fitted effect of over 60% in size
In short: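 Noncovalent NS2B hydrophilic domain–NS3 protease domain complex (25 nM) preincubated 15 min at room temperature with compounds (up to 114 microM) in 10 mM Tris-HCl pH 8.0, 0.01% Tween 20; 1.5 microM Rhodamine110 substrate added, fluorescence change over 15 min fitted to Hill equation.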

[2] = system: Zika virus NS2B-NS3 protease (linked construct); assay: Primary screen NINDS Rhodamine qHTS for Zika virus inhibitors (AID 1347160); also: nearly all actives have a fitted effect of over 55% in size
In short: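 Purified linked NS2B-NS3 protease (NS2B hydrophilic domain joined to NS3 protease by flexible linker), 25 nM in 10 mM Tris-HCl pH 8.0, 0.01% Tween 20. Compounds titrated, 15 min preincubation at room temperature; 1.5 microM Rhodamine110 substrate, FITC fluorescence change over 15 min.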
Potency is read from the fitted curve at half-maximal effect.

Structure (SMILES) | Potency [1] | Potency [2] | activity change, negative = inhibition [1] | activity change, negative = inhibition [2]
COc1ccc([C@@]2(O)c3c(ccc(CC=C(C)C)c3O)NC(=O)[C@@H]2OC)cc1 | inactive | inactive | – | –
C/C=C1\[C@H](O[C@@H]2O[C@H](CO)[C@@H](O)[C@H](O)[C@H]2O)OC=C2C(=O)OCCc3ccc(O)c(c3)Oc3ccc(cc3)CCOC(=O)C[C@H]21 | inactive | inactive | – | –
COc1ccc(CN2C(=O)C(=O)c3cc(S(=O)(=O)N4CCC[C@H]4COc4cccnc4)ccc32)cc1 | inactive | inactive | – | –
CNC(=O)c1ccccc1Nc1cc(Nc2ccc(N3CCOCC3)cc2OC)ncc1C(F)(F)F | inactive | inactive | – | –
CC(O)/C=C/C1(O)C(C)C(O[C@@H]2O[C@H](CO)[C@@H](O)[C@H](O)[C@H]2O)C(O)CC1(C)C (some centres not stated) | inactive | inactive | – | –
C=C1CC2C(C)(CCC(=O)O)C(C(C)(C)O)CCC2(C)C2C(=O)OC(C)(C(=O)OC)C(=O)C12C (configuration not stated) | inactive | inactive | – | –
O=C(Nc1c(-c2cccs2)nc2ccccn12)c1ccc(Cl)cc1 | inactive | inactive | – | –
COC(=O)C12C(=O)C(C)=C(O)C1(C)C(C)=CC1C3(CO)CCC(O)C(C)(C)C3CCC12C (configuration not stated) | inactive | inactive | – | –
CN(C)C1CCN(C(=O)c2ccc(NC(=O)Nc3ccc(-c4nc(N5CCOCC5)nc(N5CCOCC5)n4)cc3)cc2)CC1 | inactive | inactive | – | –
CC(=O)O[C@@H]1[C@H](O[C@@H]2O[C@@H](CO)[C@H](O)[C@H]2O)[C@@H](O[C@@H]2O[C@@H](C)[C@H](O[C@@H]3OC[C@@H](O)[C@H](O)[C@H]3O)[C@@H](O)[C@H]2O)[C@H](OC(=O)[C@]23CCC(C)(C)C[C@H]2C2=CCC4[C@@]5(C)CC[C@H](O[C@@H]6O[C@H](C(=O)O)[C@@H](O)[C@H](O)[C@H]6O[C@@H]6O[C@H](CO)[C@H](O)[C@H](O)[C@H]6O)[C@@](C)(C=O)C5CC[C@@]4(C)[C@]2(C)CC3)O[C@@H]1C (some centres not stated) | – | – | 10.7% [at 19.1 µM] | -19.7% [at 10.7 µM]
CC(C)=CCC(O)/C(C)=C/CO[C@@H]1O[C@H](CO)[C@@H](O)[C@H](O)[C@H]1O (some centres not stated) | inactive | inactive | – | –
O=C(CO)[C@@H](O)[C@H](O[C@@H]1O[C@H](CO)[C@H](O)[C@H](O)[C@H]1O)[C@H](O)CO | inactive | inactive | – | –
C[C@@H]1O[C@@H](O[C@H]2[C@H](O)[C@@H](C(=O)O)O[C@@H](O[C@H]3CC[C@@]4(C)C(CC[C@]5(C)C4CC=C4C6CC(C)(C)CC[C@]6(C(=O)O)CC[C@]45C)C3(C)C)[C@@H]2O[C@@H]2OC[C@@H](O)[C@H](O)[C@H]2O)[C@H](O)[C@H](O)[C@H]1O (some centres not stated) | 8.91 µM (active) | 3.1 µM (active) | – | –
COc1cc2c(cc1OC)[C@@H]1[C@H](O)[C@@H](OC)C=C3CCN(C2)[C@H]31 | inactive | inactive | – | –
C[C@H]1Oc2cc(cnc2N)-c2c(nn(C)c2C#N)CN(C)C(=O)c2ccc(F)cc21 | inactive | inactive | – | –
CC(C)S(=O)(=O)N[C@H]1CCOC[C@@H]1c1ccc(-c2ccc(C#N)s2)cc1 | inactive | inactive | – | –
CC(C)c1cc(CNc2nc(Nc3cc(C4CC4)[nH]n3)cc(N3CCN(C)CC3)n2)on1 | inactive | inactive | – | –
C[C@@]12CC[C@@H]3[C@@](CC[C@H]4[C@@]3(C)CCC[C@@]4(C)C(=O)O)(CC1=O)C2 | inactive | inactive | – | –
Cc1ccc(-c2ccc3c(ccc4sc5c(c43)NC[C@@H](C)NC5=O)n2)cn1 | inactive | inactive | – | –

Structure (SMILES) | Potency [1] | Potency [2] | activity change, negative = inhibition [1] | activity change, negative = inhibition [2]
Cc1c(NC(=O)c2cc(C(N)=O)nc3cc(F)ccc23)c(C(F)(F)F)nn1Cc1ccc(C#N)cc1 | inactive | inactive | – | –
O=C1OCC(c2ccccc2)=C1Cc1ccccc1 | inactive | inactive | – | –
CC1(C)CC[C@]2(C(=O)O[C@@H]3O[C@H](CO)[C@@H](O)[C@H](O)[C@H]3O)CC[C@]3(C)C(=CCC4[C@@]5(C)C[C@@H](O)[C@H](O)C(C)(C)C5[C@H](O)C[C@]43C)[C@@H]2[C@@H]1O (some centres not stated) | inactive | inactive | – | –
OC1CCC(Nc2ncc3nc(Nc4c(F)cc(F)cc4F)n([C@H]4CCOC4)c3n2)CC1 (some centres not stated) | inactive | inactive | – | –
CN[C@H](C(=O)N[C@H](C(=O)N(C)[C@H](/C=C(\C)C(=O)O)C(C)C)C(C)(C)C)C(C)(C)c1ccccc1 | inactive | inactive | – | –
Cc1nc(NC(=O)N2CCCC2C(N)=O)sc1-c1csc(C(C)(C)C)n1 (configuration not stated) | inactive | inactive | – | –
CCOc1cc(C(=O)N2CCC(N3CCN(C)CC3)CC2)ccc1Nc1ncc2c(n1)N(C1CCCC1)c1ccccc1C(=O)N2C | inactive | inactive | – | –
CC1(C)C2CC=C(COC3OC(COC4OCC(O)(CO)C4O)C(O)C(O)C3O)C1C2 (configuration not stated) | inactive | inactive | – | –
Cn1c(=O)cc(N2CCCC(N)C2)n(Cc2cc(F)ccc2C#N)c1=O (configuration not stated) | inactive | inactive | – | –
CC1(C)CC[C@]2(C(=O)OC3OC(CO)C(O)C(O)C3O)CC[C@]3(C)C(=CCC4[C@@]5(C)CC[C@H](OC6OC(C(=O)O)C(O)C(OC7OC(CO)C(O)C(O)C7O)C6O)C(C)(C)C5CC[C@]43C)C2C1 (some centres not stated) | inactive | inactive | – | –
CC(=O)/C=C/[C@H]1[C@](C)(O)[C@@H](O)[C@H](OC(C)=O)C2C(C)(C)CCC[C@@]21C (some centres not stated) | inactive | inactive | – | –
Cc1c(CN2CCN(C(=O)C(C)O)CC2)sc2c(N3CCOCC3)nc(-c3cnc(N)nc3)nc12 (configuration not stated) | inactive | inactive | – | –
COC(=O)c1ccccc1O[C@@H]1O[C@H](CO)[C@@H](O)[C@H](O)[C@H]1O[C@@H]1O[C@@H](C)[C@H](O)[C@@H](O)[C@H]1O | inactive | inactive | – | –
C=CC(C)(O)CC[C@H]1C(=C)CCC2[C@](C)(C(=O)O)CCC[C@@]21C (some centres not stated) | inactive | inactive | – | –
COc1cc2c(NC3CCN(CC4CCCCC4)CC3)nc(N3CCCN(C(C)C)CC3)nc2cc1OCCCN1CCCCC1 | inactive | inactive | – | –
CC(C)[C@@](C)(O)[C@@H]1CN(c2nc(-c3[nH]nc4ncccc34)c(F)cc2Cl)CCN1 | inactive | inactive | – | –
O=C1Nc2ccccc2C(O)(c2ccccc2)C1O (configuration not stated) | inactive | inactive | – | –
CO[C@H]1/C=C\O[C@@]2(C)Oc3c(C)c(O)c4c(O)c(c5c(nc6cc(C)ccn65)c4c3C2=O)NC(=O)/C(C)=C\C=C/[C@H](C)[C@H](O)[C@@H](C)[C@@H](O)[C@@H](C)[C@H](OC(C)=O)[C@@H]1C | inactive | inactive | – | –
CC(C)(C)NCCCNC(=O)c1cccc(Br)c1 | inactive | inactive | – | –

Structure (SMILES) | Potency [1] | Potency [2] | activity change, negative = inhibition [1] | activity change, negative = inhibition [2]
CN(c1ccccc1CNc1nc(Nc2ccc3c(c2)CC(=O)N3)ncc1C(F)(F)F)S(C)(=O)=O | inactive | inactive | – | –
NCc1c[nH]c(=S)n1[C@@H]1CCc2c(F)cc(F)cc2C1 | inactive | inactive | – | –
COc1cc(C)c(C(=O)O[C@H]2[C@@H](OC(C)=O)[C@H](n3ccc(=O)[nH]c3=O)O[C@@H]2CO)c(OC)c1 | inactive | inactive | – | –
COc1cc(C(=O)NC2CCN(C)CC2)c(F)cc1Nc1ncc2c(n1)N(C1CCCC1)CC(F)(F)C(=O)N2C | inactive | inactive | – | –
CC(C)c1c2cc(-c3ccnc(NC4CCC(NC5CCOCC5)CC4)n3)ccc2nn1C (configuration not stated) | inactive | inactive | – | –
O=C(O[C@H]1[C@@H]2C=CO[C@@H](O[C@@H]3O[C@H](CO)[C@@H](O)[C@H](O)[C@H]3O)[C@@H]2[C@@]2(CO)O[C@@H]12)c1ccccc1 | inactive | inactive | – | –
C=C1[C@@H]2CC[C@@H]3[C@@](CCC4C(C(=O)O)(C(=O)O)C[C@@H](O[C@@H]5O[C@H](CO)[C@@H](O)[C@H](O)[C@H]5OC(=O)CC(C)C)C[C@]43C)(C2)[C@H]1O (some centres not stated) | inactive | inactive | – | –
COC(=O)C1(C)c2[nH]c3ccccc3c2CCN1C(=O)CCl (configuration not stated) | inactive | inactive | – | –
COC(=O)C1=CO[C@@H](O[C@@H]2O[C@H](CO)[C@@H](O)[C@H](O)[C@H]2O)C2C1C(=O)C[C@H]2C (some centres not stated) | inactive | inactive | – | –
CCC1=CC2CN(C1)Cc1c([nH]c3ccccc13)[C@@](C(=O)OC)(c1cc3c(cc1OC)N(C)[C@H]1[C@@](O)(C(=O)OC)[C@H](OC(C)=O)[C@]4(CC)C=CCN5CC[C@]31[C@@H]54)C2 (some centres not stated) | inactive | inactive | – | –
C=CC(C)(O)CC/C=C(\C)C(=O)OC1C(O)C(CO)OC(OC(=O)C23CCC(C)(C)CC2C2=CCC4C5(C)CCC(OC6OC(COC7OCC(OC(C)=O)C(O)C7OC7OC(COC(C)=O)C(O)C(O)C7O)C(O)C(O)C6O)C(C)(C)C5CCC4(C)C2(C)C(O)C3O)C1OC1OCC(OC2OCC(O)C(OC3OCC(O)C(O)C3O)C2O)C(O)C1O (configuration not stated) | – | – | 18.4% [at 19.1 µM] | 18.5% [at 10.7 µM]
O=C(NCc1ccc(S(=O)(=O)c2cc(F)cc(F)c2)cc1)c1ccc2nccn2c1 | inactive | inactive | – | –
CO[C@@H](C)Cn1c(=O)n(C)c2cnc3ccc(-c4cncc(C(C)(C)O)c4)cc3c21 | inactive | inactive | – | –
Cc1cnc(Nc2ccc(F)cc2Cl)nc1-c1c[nH]c(C(=O)NC(CO)c2cccc(Cl)c2)c1 (configuration not stated) | inactive | inactive | – | –
CC(=O)O[C@H]1[C@H](O[C@H]2[C@@H]3C=CO[C@@H](O[C@@H]4O[C@H](CO)[C@@H](O)[C@H](O)[C@H]4O)[C@@H]3[C@@]3(CO)O[C@@H]23)O[C@@H](C)[C@H](OC(=O)/C=C/c2ccccc2)[C@H]1OC(=O)/C=C/c1ccccc1 | inactive | inactive | – | –
COC1=CC(=O)CC(C)C12Oc1cc(OC)cc(O)c1C2=O (configuration not stated) | inactive | inactive | – | –
CCOC(=O)c1sc(NC(=O)[C@H](C(C)C)n2c(=O)[nH]c3ccccc3c2=O)nc1C | inactive | inactive | – | –
CCc1ccc(Cc2ccc3c(c2)[C@]2(OC3)O[C@H](CO)[C@@H](O)[C@H](O)[C@H]2O)cc1 | inactive | inactive | – | –
